Reference: publication PMC5540273 (PLoS ONE, 2017)

Assays:
Conditions in all cases: concentration: 1 μM, replicates: in singlicate; n = 1
[1] = system: T1, AMPK-alpha1
T1 construct: gene PRKAA1

[2] = system: T2, AMPK-alpha2
T2 construct: gene PRKAA2

[3] = system: ANKK1
[4] = system: T3, ARK5
T3 construct: gene NUAK1

[5] = system: T4, ASK1
T4 construct: gene MAP3K5

[6] = system: T5, ASK2
T5 construct: gene MAP3K6

[7] = system: AURKA
[8] = system: AURKB
[9] = system: AURKC
[10] = system: AXL
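Also: KINOMEscan kinase panel screen.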

SMILES: Cc1ccccc1-c1cc(-c2c[nH]nc2-c2ccccn2)ccn1 [GW680061]
- %Inh [1]: 1%
- %Inh [2]: 0%
- %Inh [3]: 0%
- %Inh [4]: 0%
- %Inh [5]: 0%
- %Inh [6]: 14%
- %Inh [7]: 0%
- %Inh [8]: 4%
- %Inh [9]: 6%
- %Inh [10]: 0%

SMILES: COc1ccc(Nc2nccc(N3CCC(NC(=O)c4cc5ccccc5s4)C3)n2)cc1 (centres unmarked) [GSK1379738]
- %Inh [1]: 0%
- %Inh [2]: 3%
- %Inh [3]: 3%
- %Inh [4]: 19%
- %Inh [5]: 12%
- %Inh [6]: 11%
- %Inh [7]: 14%
- %Inh [8]: 0%
- %Inh [9]: 22%
- %Inh [10]: 7%

SMILES: COC(=O)c1cccc(NC(=O)NC2CCN(c3ccnc(Nc4ccc(OC)cc4)n3)C2)c1 (centres unmarked) [GSK1379746]
- %Inh [1]: 0%
- %Inh [2]: 0%
- %Inh [3]: 0%
- %Inh [4]: 31%
- %Inh [5]: 22%
- %Inh [6]: 0%
- %Inh [7]: 10%
- %Inh [8]: 25%
- %Inh [9]: 28%
- %Inh [10]: 0%

SMILES: CS(=O)(=O)Cc1ccc(Nc2nccc(-c3c(-c4cccc(NC(=O)C5CCCCC5)c4)nn4ncccc34)n2)cc1 [GSK350559]
- %Inh [1]: 2%
- %Inh [2]: 2%
- %Inh [3]: 0%
- %Inh [4]: 0%
- %Inh [5]: 0%
- %Inh [6]: 34%
- %Inh [7]: 9%
- %Inh [8]: 15%
- %Inh [9]: 49%
- %Inh [10]: 18%

SMILES: Cc1ccc(NC(=O)c2ccc(Cl)cc2)cc1-c1ccc(C(=O)Nc2ccncc2)cc1 [GSK1398467]
- %Inh [1]: 0%
- %Inh [2]: 21%
- %Inh [3]: 0%
- %Inh [4]: 6%
- %Inh [5]: 0%
- %Inh [6]: 21%
- %Inh [7]: 0%
- %Inh [8]: 1%
- %Inh [9]: 17%
- %Inh [10]: 0%

SMILES: Cl.Cl.Cl.N#Cc1ccc(CCNc2nccc(-c3cccc(CN4CCNCC4)c3)n2)cc1 [GSK2137462]
- %Inh [1]: 25%
- %Inh [2]: 14%
- %Inh [3]: 15%
- %Inh [4]: 17%
- %Inh [5]: 20%
- %Inh [6]: 4%
- %Inh [7]: 20%
- %Inh [8]: 0%
- %Inh [9]: 15%
- %Inh [10]: 44%

SMILES: COc1ccc(Nc2nccc(N3CCC(NC(=O)C(C)c4ccc(Cl)cc4)C3)n2)cc1 (centres unmarked) [GSK1379735]
- %Inh [1]: 0%
- %Inh [2]: 21%
- %Inh [3]: 0%
- %Inh [4]: 22%
- %Inh [5]: 10%
- %Inh [6]: 4%
- %Inh [7]: 0%
- %Inh [8]: 24%
- %Inh [9]: 49%
- %Inh [10]: 16%

SMILES: COc1ccc(CSc2nnc(-c3ccc4c(c3)CCO4)o2)cc1
- %Inh [1]: 0%
- %Inh [2]: 0%
- %Inh [3]: 0%
- %Inh [4]: 33%
- %Inh [5]: 0%
- %Inh [6]: 0%
- %Inh [7]: 0%
- %Inh [8]: 0%
- %Inh [9]: 0%
- %Inh [10]: 0%

SMILES: CC(=O)c1c(C)c2cnc(Nc3ccc(N4CCNCC4)cn3)nc2n(C2CCCC2)c1=O
- %Inh [1]: 0%
- %Inh [2]: 0%
- %Inh [3]: 0%
- %Inh [4]: 0%
- %Inh [5]: 0%
- %Inh [6]: 0%
- %Inh [7]: 0%
- %Inh [8]: 0%
- %Inh [9]: 0%
- %Inh [10]: 0%

SMILES: Cc1cccc2c(-c3ccncn3)c(-c3ccc(F)cc3)nn12 [GW515532]
- %Inh [1]: 3%
- %Inh [2]: 16%
- %Inh [3]: 0%
- %Inh [4]: 0%
- %Inh [5]: 0%
- %Inh [6]: 0%
- %Inh [7]: 0%
- %Inh [8]: 0%
- %Inh [9]: 18%
- %Inh [10]: 10%

SMILES: CCn1c(-c2ccccc2)nc2cnccc21 [SB-733416]
- %Inh [1]: 0%
- %Inh [2]: 0%
- %Inh [3]: 0%
- %Inh [4]: 8%
- %Inh [5]: 28%
- %Inh [6]: 17%
- %Inh [7]: 0%
- %Inh [8]: 0%
- %Inh [9]: 30%
- %Inh [10]: 10%

SMILES: CCn1c(-c2c(N)noc2C)nc2cnccc21 [SB-737856]
- %Inh [1]: 4%
- %Inh [2]: 0%
- %Inh [3]: 0%
- %Inh [4]: 25%
- %Inh [5]: 0%
- %Inh [6]: 0%
- %Inh [7]: 0%
- %Inh [8]: 32%
- %Inh [9]: 4%
- %Inh [10]: 0%

SMILES: O=C(Nc1n[nH]c2cc(-c3ccsc3)ccc12)C1CC1 [SB-732932]
- %Inh [1]: 7%
- %Inh [2]: 0%
- %Inh [3]: 40%
- %Inh [4]: 0%
- %Inh [5]: 0%
- %Inh [6]: 30%
- %Inh [7]: 13%
- %Inh [8]: 35%
- %Inh [9]: 20%
- %Inh [10]: 43%

SMILES: Cn1cnc2c(N)ncnc21 [SKF-97623]
- %Inh [1]: 5%
- %Inh [2]: 0%
- %Inh [3]: 0%
- %Inh [4]: 0%
- %Inh [5]: 0%
- %Inh [6]: 0%
- %Inh [7]: 5%
- %Inh [8]: 0%
- %Inh [9]: 0%
- %Inh [10]: 10%

SMILES: Nc1ncnc2occ(-c3ccc4c(c3)CCN4C(=O)Cc3cc(F)ccc3F)c12 [GSK2645446]
- %Inh [1]: 4%
- %Inh [2]: 0%
- %Inh [3]: 3%
- %Inh [4]: 12%
- %Inh [5]: 0%
- %Inh [6]: 0%
- %Inh [7]: 0%
- %Inh [8]: 48%
- %Inh [9]: 40%
- %Inh [10]: 34%

SMILES: COc1ccc(CSc2nnc(-c3ccc4nccn4c3)o2)cc1C(F)(F)F
- %Inh [1]: 3%
- %Inh [2]: 9%
- %Inh [3]: 0%
- %Inh [4]: 9%
- %Inh [5]: 0%
- %Inh [6]: 44%
- %Inh [7]: 0%
- %Inh [8]: 22%
- %Inh [9]: 15%
- %Inh [10]: 20%

SMILES: CNC(=O)c1ccc(C)c(-n2c(C)cc(OCc3ccc(F)cc3F)c(Br)c2=O)c1
- %Inh [1]: 0%
- %Inh [2]: 5%
- %Inh [3]: 0%
- %Inh [4]: 0%
- %Inh [5]: 15%
- %Inh [6]: 0%
- %Inh [7]: 0%
- %Inh [8]: 0%
- %Inh [9]: 0%
- %Inh [10]: 0%
